# Compound activity (PubChem)
# In the library only some 4.1% were active in any assay of this set; here they are far more common.
# EBV LMP1 NFkB – reduces LMP1-driven NF-kappaB luciferase signal. LMP1-induced NF-kappaB luciferase reporter cells, luminescence. inhibition, % at 12.5 µM. actives 0.69% (n = 350,000). AID 504558; in the data active = inhibition above about 41%; inconclusive = no clear call, values can overlap the other calls;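 note: 0% = neutral control wells and 100% = reference inhibitor control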
# Shn3 3UTR inh – reduces Shn3 3'UTR luciferase signal in osteoblasts; Clone20 osteoblast Shn3 3'UTR firefly luciferase, 24 h; inhibition, % at 12.5 µM; actives 0.52% (n = 360,000);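 active = mean inhibition of at least 75% with every replicate also reaching 75%; inconclusive = mean inhibition at least 75% but some replicate below; inactive = mean inhibition below 75%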;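 note: 0% = median of neutral control wells and 100% = pilot-screen positive control compound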
# Peg3 prom inh-1 – reduces Peg3 promoter-driven luciferase expression in HeLa. actives 1.7% (n = 360,000). HeLa PEG-Prom luciferase reporter, luminescence, overnight. AID 588405. inhibition, % at 20 µM;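 active = inhibition of at least 50% at 20 µM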
# TWEAK-Fn14 inh – blocks TWEAK-Fn14 interaction in a reporter cell assay; TWEAK-stimulated Fn14 reporter cells, luciferase luminescence, 8 h; inhibition, % at 10 µM; actives 2% (n = 360,000); in the data active = inhibition above about 50%
# TROY NFkB inh – TROY signaling inhibition | Q293 LMP1-TROYcd NF-kB luciferase reporter, 4 h | inhibition, % at 10 µM | actives 0.98% (n = 360,000);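 active = compounds whose plate-normalised and pattern-corrected inhibition of the luciferase reporter signal at the single screening dose is 50% or more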
# MITF TRPM1 inh – reduces MITF-dependent TRPM1 promoter luciferase signal; SK-MEL-5 TRPM1 promoter luciferase, 24 h; inhibition, % at 12.5 µM; actives 0.83% (n = 330,000);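 active = mean inhibition across replicates of 60% or more, whatever share of single replicates reaches that level; inconclusive = some that reach 60%, reason not given; inactive = mean inhibition across replicates below 60%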
# Peg3 prom inh-2 – confirmation of Peg3 promoter inhibitors; shares compounds with Peg3 prom inh-1; HeLa PEG-Prom luciferase reporter, luminescence, overnight; inhibition, % at 20 µM; actives 84% (n = 1,300); AID 602417;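 active = at 20 µM dose, 40% or more inhibition averaged across four replicates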
# * = called active by the depositor; ? = inconclusive; nt = no result shown.
SMILES,EBV LMP1 NFkB,Shn3 3UTR inh,Peg3 prom inh-1,TWEAK-Fn14 inh,TROY NFkB inh,MITF TRPM1 inh,Peg3 prom inh-2
COc1ccc(C)cc1S(=O)(=O)N1CCC(C(=O)NC2CCCC2)CC1,-2.1,-13.1,7.0,4.3,10.6,1.0,nt
COc1cccc(C(=O)c2sc(NC(C)C)nc2N)c1,-71.6,-49.0,105.1*,21.2,-21.5,4.4,76.3*
Cc1ccc(NC(=O)Nc2ccnc(-c3cccnc3)n2)cc1,-29.8,-11.7,87.8*,20.7,-23.3,9.7,67.1*
CCOc1cc(/C=C\[N+](=O)[O-])ccc1OCC(=O)Nc1ccccc1C,22.0,94.9*,114.9*,-27.0,11.8,90.7*,91.1*
O=C(NCC1CCCO1)c1ccc(N2C(=O)C3CCCCC3C2=O)cc1 (centres undefined),-7.7,-6.3,-3.9,10.8,11.6,-0.2,nt
Cc1cc(C)c(C)c(S(=O)(=O)N2CCN(C(=O)c3cc(=O)[nH]c4ccccc34)CC2)c1C,16.0,14.7,58.9*,53.6*,7.3,7.6,58.4*
COc1ccc(C2NC3=C(CCC3)C3(C#N)C4(N=C(N)C23C#N)OCCO4)cc1 (centres undefined),7.8,21.8,67.1*,23.7,11.6,17.0,29.5
Cc1ccc2nc(N(CCCN(C)C)C(=O)c3ccc4c(c3)CCCC4)sc2c1,-10.1,2.9,107.6*,8.5,-0.1,?,97.9*
O=C(NC1CCCCC1)C(c1cccnc1)N(C(=O)CCl)c1cccc(Cl)c1 (centres undefined),18.9,-7.0,105.5*,44.1,8.6,83.4*,99.0*
CN(C)c1ccc(C=c2c3ccccc3n3c2cc(-c2ccccc2)[n+]3C)cc1,38.9,?,104.0*,96.7*,52.8*,94.8*,97.8*
CCC(O)c1cnc(OCc2ccccc2)nc1OCc1ccccc1 (centres undefined),-8.7,32.2,21.6,-10.1,17.3,nt,nt
COc1cc(CNCCCN2CCOCC2)cc(Br)c1OCc1ccc(Cl)cc1,-51.6,-17.2,99.7*,-51.1,-24.5,49.9,100.3*
Cc1ccc2nc(/C(C#N)=C\c3ccc([N+](=O)[O-])o3)[nH]c2c1,-13.8,98.5*,105.5*,98.7*,45.2,92.4*,84.3*
CC(=O)c1cccc(NC(=O)c2cccc3c(-c4cccnc4)coc23)c1,nt,21.0,66.2*,58.0*,33.6,nt,60.6*
O=C(O)c1ccc(N/N=C/c2ccc(C(F)(F)F)cc2)cc1,44.2*,21.1,66.0*,90.3*,28.6,67.9*,51.9*
O=C1C(=C2SCCCS2)CC/C1=C\c1ccc(F)cc1,77.4*,22.8,85.7*,104.0*,86.1*,58.8,42.9*
CC1=CC(C)[C@H](/C=N/n2c(=O)[nH]c3c([nH]c4ccc(Br)cc43)c2=O)C(C)C1 (some centres undefined),-80.7,6.3,93.2*,13.5,20.7,-2.1,54.7*
COC(=O)c1cc(=O)n(-c2ccccc2)c(=Nc2ccccc2)s1,7.1,-3.9,32.6,22.8,-5.6,-5.8,nt
COC(=O)[C@]1(C)CCC[C@@]2(C)C3CC[C@@]4(C)C[C@]3(CCC21)CC4=NO (some centres undefined),4.1,-4.5,10.2,27.3,18.3,-7.6,nt
Cc1cccc(NC(=O)c2oc3ccc(S(=O)(=O)N4CCOCC4)cc3c2C)c1C,16.1,11.1,53.8*,27.4,22.5,8.3,55.7*
Cc1ccc(C)c(N(C(=O)c2csnn2)C(C(=O)NC2CCCCC2)c2ccccn2)c1 (centres undefined),-10.3,2.4,4.2,45.8,0.0,-2.6,nt
COc1ccc(OC)c(S(=O)(=O)N2CCCC(C(=O)NCc3cccnc3)C2)c1 (centres undefined),-3.6,-4.2,8.5,-3.0,1.3,1.5,nt
Cc1cc(C)cc(NS(=O)(=O)c2ccc3c(c2)c(=O)n(C)c(=O)n3C)c1,25.1,?,53.6*,26.1,14.3,59.6,69.8*
Cc1ccc(CC2(OCCN(C)C)CCC(C(C)(C)C)CC2)cc1 (centres undefined),1.9,1.0,95.4*,-2.1,-2.8,57.1,100.8*
Cc1cc(NC(c2cccnc2)c2ccc3cccnc3c2O)no1 (centres undefined),24.3,80.0,73.1*,5.1,nt,57.1,69.4*
SMILES,EBV LMP1 NFkB,Shn3 3UTR inh,Peg3 prom inh-1,TWEAK-Fn14 inh,TROY NFkB inh,MITF TRPM1 inh,Peg3 prom inh-2
Cc1ccc(S(=O)c2ccc([N+](=O)[O-])c3nonc23)cc1 (centres undefined),5.0,4.9,51.3*,-4.6,-14.1,nt,98.5*
COc1cc(-c2cc3nc(NCc4cccs4)ccn3n2)cc(OC)c1OC,nt,13.6,8.6,40.5,20.4,nt,nt
Cc1cccn2c(=O)c3cc(C(=O)N4c5ccccc5CC4C)n(C)c3nc12 (centres undefined),28.9,-9.0,14.6,39.2,23.8,18.0,nt
COc1cccc(C2Nc3ccccc3NC3=C2C(=O)CC(C)(C)C3)c1 (centres undefined),-22.4,-16.8,0.3,-4.5,18.9,-10.8,nt
O=C(Nc1ccnn1C1CCN(Cc2cccc(OCCO)c2)CC1)C1CCOC1 (centres undefined),-0.7,-18.4,3.4,-1.3,-4.9,-1.2,nt
N#C/C(=C\c1cccc([N+](=O)[O-])c1)C(=O)NCc1ccc(Cl)cc1,7.6,81.9,111.2*,9.2,-16.5,52.7,96.2*
Cc1ccc(C)c(NS(=O)(=O)c2ccc(NC(=O)CSc3ccc(Cl)cc3)cc2)c1,3.5,-3.9,12.2,-10.8,5.2,5.1,nt
N=C1S/C(=C\c2ccccc2F)C(=O)N1c1ccc(F)cc1,7.3,3.6,8.8,-17.3,15.1,-13.2,nt
CCOC(=O)N1CCN(S(=O)(=O)c2ccc(C(=O)NNc3nc4cc(C)cc(C)c4s3)cc2)CC1,5.4,82.2,46.3,-19.2,9.6,55.5,nt
Oc1cccc(C(Nc2nccs2)c2ccc3cccnc3c2O)c1 (centres undefined),50.6*,91.1*,55.7*,12.1,12.3,47.8,85.5*
COc1ccc(/C=N/n2c(=O)[nH]c3c([nH]c4ccc(Br)cc43)c2=O)cc1CN1CCOCC1,-9.5,9.6,10.5,-10.6,5.6,15.7,nt
Cc1cccc(CSc2[nH]c(=O)ncc2C)c1,4.0,-8.6,7.3,0.9,-13.2,-3.6,nt
CC(C)(C)c1ccc(/C=N/Nc2ccc(C(=O)O)cc2)cc1,32.1,50.3,80.1*,92.7*,59.2*,89.4*,72.8*
COCCNC(=O)C1CCCN(Cc2ccc(C)cc2)CC1 (centres undefined),nt,-3.8,4.5,23.1,-1.1,nt,nt
CCOc1ccc2nc(N/C(N)=N/C(=S)Nc3ccc(C)c(C)c3)nc(C)c2c1,1.0,30.0,-1.6,19.8,4.7,-5.9,nt
